# This is a sample that favours compounds with a hit; in the whole collection about 19% have one here.
# HT1080 IDH1KD tx – toxicity to HT-1080 IDH1 knockdown cells (counter line); HT-1080 IDH1 knockdown viability, ATP luminescence, 48 h; Potency, µM (series often up to 46.1 µM), for the others: at the highest dose activity, negative = toxicity, usual class: cytotoxic; 360,000 tested, 2% active; AID 686971;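 further: potency means the concentration at half of the fitted maximal effect; 0% = DMSO wells and -100% = cell-free medium wells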
#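 HT-1080-IDH1KD cells (IDH1 knocked down), 750/well in RPMI with 5% FBS, treated with compound 48 h at 37 degrees C. Viability by CellTiter-Glo luminescence, normalised to DMSO and no-cell wells; concentration-response curves classed.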
# IL1B secr inh – inhibitors of inflammasome signaling (IL-1 beta secretion). THP-1 LPS/ATP IL-1B secretion, AlphaLISA, 16 h; hits give low values. AID 743279. 360,000 tested, 4.7% active. activity change, % at 57.5 µM; in the data active means activity change below about -50%; inconclusive means mostly about -30% to -49%
#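 THP-1 cells pretreated 1 hr with compounds (up to 57.5 uM final), then stimulated with LPS (250 ng/mL final) plus ATP (1.25 mM final); secreted IL-1B measured by AlphaLISA after 16 hr, decreased signal indicating inhibition.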
# ELG1 repair inh – inhibitors of ELG1-dependent DNA repair in HEK293T cells; Potency, µM (highest dose often 46.1 µM), inactives show at the highest dose activity change, negative = inhibition, hits mostly inhibitors; 330,000 tested, 2.3% active; HEK293T ELG1-luciferase reporter, luminescence, 16 h; DNA damage induced by 5-fluorouridine; further: potency means the concentration at half of the fitted maximal effect; nearly all actives have a fitted effect of over 55% in size
#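 Cells (2,000 per well) received 5-fluorouridine plus test compound or DMSO and were incubated 16 hr at 37 °C, 5% CO2. Luciferase activity was read by luminescence 30 min after ONE-Glo addition; signal suppression marked inhibition of damage-induced ELG1 function.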
# HT1080NT lethal – kills 2HG-producing HT-1080-NT fibrosarcoma cells; HT-1080-NT fibrosarcoma viability, CellTiter-Glo ATP luminescence, 48 h; Potency, µM (series often up to 46.1 µM), for the others: at the highest dose activity, negative = less viability, most hits filed as cytotoxic; 360,000 tested, 1.6% active;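 further: NT is the 2HG producing partner of a matched IDH1 knockdown line; potency means the concentration at half of the fitted maximal effect; 0% = DMSO-treated cells and -100% = media-only wells without cells; nearly all actives have a fitted effect of over 55% in size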
#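 Compounds were tested in concentration-response format on HT-1080-NT cells for 48 hours at 37 degrees C. Cell viability came from CellTiter-Glo luminescence; curves were classified by r2, response magnitude and activity.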
# TDP1 cell CPT – DT40-hTDP1 cell growth loss with CPT. chicken DT40 Tdp1-/-;hTDP1 cells + 20 nM CPT, ATP luminescence, 48 h. Potency, µM (highest dose often 46.2 µM), for inactives: top-dose activity change, negative = growth inhibition, hits mostly inhibitors. 420,000 tested, 12% active. AID 686979; further: potency means the concentration at half of the fitted maximal effect; nearly all actives have a fitted effect of over 55% in size
#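 Cell growth measured by CellTiter-Glo luminescence after a minimum 48 h, 37 C compound exposure with 20 nM CPT in Tdp1-knockout DT40 cells stably expressing hTDP1, seeded 400/well; qHTS titration format.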
# DT40 TDP1 no CPT – qHTS for Inhibitors of human tyrosyl-DNA phosphodiesterase 1 (TDP1): qHTS in cells in absence of CPT; DT40 Tdp1-/- hTDP1 cells, no CPT, ATP luminescence, 48 h; Potency, µM (top dose mostly 46.2 µM), without a hit: at the highest dose activity change, negative = growth inhibition, actives largely listed as inhibitors; 420,000 tested, 15% active; further: potency means the concentration at half of the fitted maximal effect; nearly all actives have a fitted effect of over 55% in size
#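 Chicken DT40 Tdp1-/- cells complemented with human TDP1, screened without camptothecin (DMSO vehicle only), 400 cells/well. Compounds pin-transferred, cells incubated at 37 °C for at least 48 hr. Growth read as ATP-dependent luminescence (CellTiter-Glo, 30 min at RT).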
# * = called active by the depositor; i = inactive; ? = inconclusive; nt = not tested or not shown; [ ] = another dose, or the depositor's remark. Unless noted, the call rests on the fitted dose curve; in most records, active means well fitted curve in the direction sought with a large enough effect; inconclusive means small, poorly fitted or top-dose-only effect, or another doubt; inactive means no such curve, though single readings can be large; an effect the other way counts as inactive or inconclusive. Unless noted, on the % scale 0 is the no-effect control and ±100 the full control effect.
SMILES,HT1080 IDH1KD tx,IL1B secr inh,ELG1 repair inh,HT1080NT lethal,TDP1 cell CPT,DT40 TDP1 no CPT
Cc1ccc(-c2noc(CN(C(=O)c3cccc(Br)c3)C(C)C)n2)cc1,-9%,-17,-3%,-2%,?,?
CCOc1ccc(/C=C/c2ccnc3ccccc23)cc1OCC,nt,nt,nt,nt,10µM*,11µM*
COc1ccc(OC2(C)CCN(Cc3ccc(-c4ccccc4)o3)C2)cc1 (stereo not given),-15%,10,nt,6%,21µM*,?
NCCS(=O)(=O)O,-12%,9,nt,?,-7%,?
CCn1c(C)c(C)c2cc(C(=O)NC3CCCCCC3)ccc21,6%,-9,-6%,12%,16µM*,21µM*
CC(=O)Nc1ccc(S(=O)(=O)N(C)Cc2cnn(C)c2)cc1,0%,i,-15%,-8%,-29%,16µM*
COc1cccc(-c2ccc(CN3C(C(C)C)C(=O)N(Cc4cn(CCC5OCCO5)nn4)CCS3(=O)=O)cc2)c1OC (stereo not given),-23%,?,nt,-20%,21µM*,?
CCSc1nnc2c(n1)OC(c1ccc(OC)c(OC)c1)N(C(C)=O)c1ccccc1-2 (stereo not given),nt,nt,nt,nt,-4%,8%
NC(=S)N=Nc1c(O)n(Cc2ccc(F)cc2)c2ccccc12,-29%,0,?,-25%,16µM*,?
O=C(O)C1CC=CCC1C(=O)Nc1ccc2c(c1)CCC2 (stereo not given),9%,0,6%,12%,-18%,-4%
Cc1cc(C(=O)N2CCCC(N3CCN(c4cccc(Cl)c4)CC3)C2)nn1C (stereo not given),-1%,0,-3%,1%,?,-27%
CC(=O)Nc1ccc(S(=O)(=O)c2cc(O)ccc2O)cc1,0%,-4,0%,-6%,-7%,-12%
COc1ccccc1NC(=O)Nc1nc(C(N)Cc2ccccc2)cs1 (stereo not given),?,?,nt,23µM*,23µM*,18µM*
Cn1c2ccccc2c2cc(/C=N/NC(=O)c3cc(O)cc(O)c3)ccc21,-28%,-86*,1%,-15%,?,?
CCc1nnc(NC(=O)c2cc(S(=O)(=O)N3CCN(c4ccccc4)CC3)ccc2Cl)s1,4%,15,-6%,-5%,-27%,-7%
Cc1cccc(NC(=O)CN(C)C(=O)C2CC2)c1C,-2%,-1,3%,-3%,-5%,-6%
CC(=O)N1CCN(Cc2nc3cc(NC(=O)c4ccccc4Cl)ccc3n2C)CC1,13%,57,-2%,11%,-1%,4%
O=C1NC[C@H](Cc2ccc(O)cc2)N(C[C@@H]2CCCN2C[C@H](Cc2ccccc2)N2C[C@H](Cc3ccc(O)cc3)N(CCc3ccccc3)C(=O)C2=O)C1=O,-16%,?,nt,-17%,?,18µM*
CCCCc1nc(NCCNC(=O)c2ccco2)c(C#N)c2c1CSC(C)(C)C2,-3%,-5,15µM*,-2%,29µM*,23µM*
CCNc1ncc2nc(-c3ccccc3)c(=O)n(Cc3cccs3)c2n1,nt,nt,nt,nt,1%,-12%
CN1CCN(c2ccc(S(=O)(=O)N3CCCCC3)cc2NC(=O)/C=C/c2ccc(OC(F)F)cc2)CC1,?,-80*,17%,?,?,-86%
CN(CCCNC(=O)Cn1ncc2c([nH]c3ccccc32)c1=O)Cc1ccccc1,nt,nt,nt,nt,-7%,-25%
CCOc1ccc(CCNC(=O)CCS(=O)(=O)c2ccc(C)cc2)cc1OCC,0%,-17,9%,1%,-5%,-8%
CCc1noc(C)c1C(=O)Oc1ccc(N(C)S(=O)(=O)c2ccc(C)cc2)cc1,-18%,-15,?,-15%,18µM*,2.6µM*
Cc1nn(C)c(C)c1CCNC(=O)Nc1cccc(Cl)c1C,nt,nt,nt,nt,1%,-26%
SMILES,HT1080 IDH1KD tx,IL1B secr inh,ELG1 repair inh,HT1080NT lethal,TDP1 cell CPT,DT40 TDP1 no CPT
COc1ccc2c(c1)c(C(=O)N/N=C/c1ccc(O)c(O)c1)c(C)n2C,-24%,34,-18%,-16%,?,26µM*
CC[C@]12c3[nH]c4cc(CCC(=O)N(C)C)ccc4c3CCN1C(=O)[C@@H](CC(=O)NC/C=C(\C)CCC=C(C)C)C[C@@H]2C(=O)N1CCN(C(=O)C2CC2)CC1,-16%,-18,?,0%,8.2µM*,6.5µM*
O=C(O)c1cccc(Nc2nc(-c3ccc([N+](=O)[O-])cc3)nc3ccccc23)c1,1%,34,2%,0%,-30%,7%
CCOC(CCNC(=O)c1cc(-c2cccs2)nc2ccccc12)OCC,-5%,0,?,-3%,21µM*,?
O=C1c2cnc3nc(SCc4ccccc4)nn3c2CC2c3ccccc3CCN12 (stereo not given),1%,0,-7%,-22%,?,18µM*
CCc1noc(-c2ccc(NC(C)c3ccccc3)c([N+](=O)[O-])c2)n1 (stereo not given),nt,nt,nt,nt,18µM*,?
CCc1cc(=O)oc2c(C)c3c(cc12)CN(CCc1ccccc1OC)CO3,nt,nt,nt,nt,-41%,21µM*
CCOC(=O)C1CCN(C(=O)CCCn2nc(CC)n3c(cc4occc43)c2=O)CC1,6%,13,5%,2%,-7%,-3%
Cc1ccc(S(=O)(=O)N(Cc2cccnc2)Cc2cc3ccccc3[nH]c2=O)cc1,-6%,-6,-13%,-8%,?,?
COc1ccc(-c2noc(CSc3nnc(-c4ccncc4)n3-c3ccc(C)cc3)n2)cc1OC,nt,nt,nt,nt,16µM*,-51%
CN(C)Cc1ccccc1-c1cc(NCc2ccccc2)ncn1,nt,nt,nt,nt,-7%,6%
C=C(C)C(=O)OC[C@@H]1CCC[N@+]2(C)CCCCC12 (stereo not given in full),nt,nt,nt,nt,2%[9.04 µM],4%[9.04 µM]
CCn1c(C)c(C)c2cc(C(=O)NCc3ccc(OC(C)C)cc3)ccc21,nt,nt,nt,nt,?,-73%
CCOC(=O)C(C)Oc1cccc2c(=O)n(CC(=O)NCCc3ccccc3)ccc12 (stereo not given),-8%,-53*,4%,-1%,-15%,18%
Cc1cnn(C(=S)NCc2ccc(Cl)cc2)c1,?,-8,-1%,?,?,23µM*
FC(F)(F)c1nc(N2CCCC2)ncc1-c1nnnn1-c1ccc(Cl)cc1,?,-17,?,-21%,21µM*,18µM*
CC1(C)NC(=O)N(c2ccc([N+](=O)[O-])c(C(F)(F)F)c2)C1=O,0%,6,-17%,9%,19µM*,4.6µM*
COc1ccc(C2CC(c3ccccc3OC(=O)/C=C/c3ccccc3)=NN2C(C)=O)cc1 (stereo not given),-15%,9,4%,1%,-26%,?
COc1ccc(CNC(=O)c2ccc(CS(=O)(=O)c3ccccc3OC)o2)cc1,nt,nt,nt,nt,-28%,?
O=C(CSc1nc(Nc2ccccc2)nc(N2CCOCC2)n1)N1CCCC1,-2%[9.24 µM],-53*,?,-15%,?,21µM*
COc1cc(C2c3cc4c(cc3CC3COC(=O)N32)OCO4)cc(OC)c1OC (stereo not given),1µM*,2,nt,1.3µM*,0.82µM*,0.92µM*

# Compound activity as filed in PubChem BioAssay.
